{"source": "the supplement of paper PMC8728848", "binders": {"B1": {"name": "CLEC5A (Homo sapiens), Q9NY25 (protein)", "chain": "MNWHMIISGLIVVVLKVVGMTLFLLYFPQIFNKSNDGFTTTRSYGTVSQIFGSSSPSPNGFITTRSYGTVCPKDWEFYQARCFFLSTSESSWNESRDFCKGKGSTLAIVNTPEKLKFLQDITDAEKYFIGLIYHREEKRWRWINNSVFNGNVTNQNQNFNCATIGLTKTFDAASCDISYRRICEKNAK"}}, "assay_in_all_cases": "glycan array binding signal (z-score within array); higher = stronger binding", "conditions_in_all_cases": "glycan notation: IUPAC condensed, linker removed", "key": {"[1]": {"target": "GalNAc(a1-3)GalNAc(a1-3)Gal(a1-4)Gal(b1-4)GlcNAc", "how_it_was_run": "(§1)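 Arrays were curated from the Consortium for Functional Glycomics database, 3228 in total, and kept only where the protein sequence was available. Binding is expressed as a within-array Z-score. This score was averaged across arrays of the same protein sequence at different concentrations or buffers and across linkers, and negative values can be read as non-binding.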"}, "GalNAc(b1-4)Gal(b1-4)Glc": {"target": "GalNAc(b1-4)Gal(b1-4)Glc", "how_it_was_run": "as §1"}, "GalNAc(b1-4)GlcNAc": {"target": "GalNAc(b1-4)GlcNAc", "how_it_was_run": "as §1"}, "[2]": {"target": "GalNAc(b1-4)GlcNAc(b1-3)GalNAc(b1-4)GlcNAc", "how_it_was_run": "as §1"}, "GalNAc3S(b1-4)GlcNAc": {"target": "GalNAc3S(b1-4)GlcNAc", "how_it_was_run": "as §1"}, "[3]": {"target": "Glc(a1-3)Glc(a1-3)Man(a1-2)Man(a1-2)Man(a1-3)[Man(a1-3)[Man(a1-6)]Man(a1-6)]Man(b1-4)GlcNAc", "how_it_was_run": "as §1"}, "[4]": {"target": "Glc(a1-4)Glc(a1-4)Glc(a1-4)Glc(a1-4)Glc(a1-4)Glc", "how_it_was_run": "as §1"}, "Glc(a1-6)Glc": {"target": "Glc(a1-6)Glc", "how_it_was_run": "as §1"}, "[5]": {"target": "Glc(a1-6)Glc(a1-6)Glc(a1-6)Glc(a1-6)Glc", "how_it_was_run": "as §1"}, "[6]": {"target": "Glc(a1-6)Glc(a1-6)Glc(a1-6)Glc(a1-6)Glc(a1-6)Glc(a1-6)Glc", "how_it_was_run": "as §1"}, "[7]": {"target": "Glc(a1-6)Glc(a1-6)Glc(a1-6)Glc(a1-6)Glc(a1-6)Glc(a1-6)Glc(a1-6)Glc(a1-6)Glc(a1-6)Glc(a1-6)Glc(a1-6)Glc(a1-6)Glc", "how_it_was_run": "as §1"}, "[8]": {"target": "Glc(b1-3)Glc(b1-3)Glc(b1-3)Glc(b1-3)Glc", "how_it_was_run": "as §1"}, "[9]": {"target": "Glc(b1-3)Glc(b1-3)Glc(b1-3)Glc(b1-3)Glc(b1-3)Glc(b1-3)Glc", "how_it_was_run": "as §1"}, "Glc(b1-4)Glc": {"target": "Glc(b1-4)Glc", "how_it_was_run": "as §1"}, "[10]": {"target": "Glc(b1-6)Glc(b1-6)Glc(b1-6)Glc(b1-6)Glc(b1-6)Glc(b1-6)Glc(b1-6)Glc(b1-6)Glc(b1-6)Glc(b1-6)Glc(b1-6)Glc", "how_it_was_run": "as §1"}, "GlcA(b1-3)Gal": {"target": "GlcA(b1-3)Gal", "how_it_was_run": "as §1"}, "[11]": {"target": "GlcA(b1-3)Gal(b1-4)GlcNAc(b1-3)Gal(b1-4)Glc", "how_it_was_run": "as §1"}, "[12]": {"target": "GlcA(b1-3)GlcNAc(b1-4)GlcA(b1-3)GlcNAc", "how_it_was_run": "as §1"}, "[13]": {"target": "GlcA3S(b1-3)Gal(b1-4)GlcNAc(b1-3)Gal(b1-4)Glc", "how_it_was_run": "as §1"}, "[14]": {"target": "GlcNAc(a1-4)Gal(b1-3)[Fuc(a1-2)]Gal", "how_it_was_run": "as §1"}, "[15]": {"target": "GlcNAc(a1-4)Gal(b1-4)GlcNAc", "how_it_was_run": "as §1"}, "[16]": {"target": "GlcNAc(a1-4)Gal(b1-4)GlcNAc(b1-3)Gal(b1-4)[Fuc(a1-3)]GlcNAc(b1-3)Gal(b1-4)[Fuc(a1-3)]GlcNAc", "how_it_was_run": "as §1"}, "GlcNAc(b1-3)Gal(b1-4)Glc": {"target": "GlcNAc(b1-3)Gal(b1-4)Glc", "how_it_was_run": "as §1"}, "[17]": {"target": "GlcNAc(b1-3)Gal(b1-4)GlcNAc(b1-2)Man(a1-3)[GlcNAc(b1-3)Gal(b1-4)GlcNAc(b1-2)Man(a1-6)]Man(b1-4)GlcNAc(b1-4)[Fuc(a1-6)]GlcNAc", "how_it_was_run": "as §1"}, "[18]": {"target": "GlcNAc(b1-3)Gal(b1-4)GlcNAc(b1-3)Gal(b1-4)GlcNAc(b1-3)Gal(b1-4)GlcNAc(b1-3)Gal(b1-4)GlcNAc(b1-2)Man(a1-3)[GlcNAc(b1-3)Gal(b1-4)GlcNAc(b1-3)Gal(b1-4)GlcNAc(b1-3)Gal(b1-4)GlcNAc(b1-3)Gal(b1-4)GlcNAc(b1-2)Man(a1-6)]Man(b1-4)GlcNAc(b1-4)[Fuc(a1-6)]GlcNAc", "how_it_was_run": "as §1"}, "Kdn(a2-6)Gal": {"target": "Kdn(a2-6)Gal", "how_it_was_run": "as §1"}, "Man(a1-2)Man": {"target": "Man(a1-2)Man", "how_it_was_run": "as §1"}, "[19]": {"target": "Man(a1-2)Man(a1-6)[Man(a1-3)]Man(a1-6)[Man(a1-2)Man(a1-2)Man(a1-3)]Man", "how_it_was_run": "as §1"}, "[20]": {"target": "Man(a1-3)[Man(a1-6)]Man(a1-6)[Man(a1-3)]Man(b1-4)GlcNAc(b1-4)GlcNAc", "how_it_was_run": "as §1"}, "[21]": {"target": "Neu5Ac(a2-3)Gal(b1-3)GlcNAc(b1-4)Gal(b1-4)Glc", "how_it_was_run": "as §1"}, "[22]": {"target": "Neu5Ac(a2-3)Gal(b1-3)GlcNAc6S", "how_it_was_run": "as §1"}, "[23]": {"target": "Neu5Ac(a2-3)Gal(b1-4)[Fuc(a1-3)]GlcNAc(b1-3)GalNAc", "how_it_was_run": "as §1"}, "[24]": {"target": "Neu5Ac(a2-3)Gal(b1-4)[Fuc(a1-3)]GlcNAc(b1-4)GalNAc(b1-3)Gal(b1-4)Glc", "how_it_was_run": "as §1"}, "[25]": {"target": "Neu5Ac(a2-3)Gal(b1-4)[Fuc2Me(a1-3)]GlcNAc(b1-3)Gal", "how_it_was_run": "as §1"}, "[26]": {"target": "Neu5Ac(a2-3)Gal6S(b1-4)[Fuc(a1-3)]GlcNAc", "how_it_was_run": "as §1"}, "[27]": {"target": "Neu5Ac(a2-6)Gal(b1-3)GlcNAc(b1-3)[Fuc(a1-3)[Gal(b1-4)]GlcNAc(b1-6)]Gal(b1-4)Glc", "how_it_was_run": "as §1"}, "[28]": {"target": "Neu5Ac(a2-6)Gal(b1-4)GlcNAc(b1-2)Man(a1-3)[Neu5Ac(a2-3)Gal(b1-4)GlcNAc(b1-2)Man(a1-6)]Man(b1-4)GlcNAc(b1-4)GlcNAc", "how_it_was_run": "as §1"}, "[29]": {"target": "Neu5Ac(a2-6)Gal(b1-4)GlcNAc(b1-3)Gal(b1-4)GlcNAc(b1-3)GalNAc", "how_it_was_run": "as §1"}, "[30]": {"target": "Neu5Ac(a2-6)Gal(b1-4)GlcNAc(b1-3)Gal(b1-4)[Fuc(a1-3)]GlcNAc(b1-3)Gal(b1-4)[Fuc(a1-3)]GlcNAc", "how_it_was_run": "as §1"}, "[31]": {"target": "Neu5Ac(a2-8)Neu5Ac(a2-3)[Gal(b1-3)GalNAc(b1-4)]Gal(b1-4)Glc", "how_it_was_run": "as §1"}, "[32]": {"target": "Neu5Ac(a2-8)Neu5Ac(a2-8)Neu5Ac(a2-3)[Gal(b1-3)GalNAc(b1-4)]Gal(b1-4)Glc", "how_it_was_run": "as §1"}, "[33]": {"target": "Neu5Ac(b2-6)Gal(b1-4)GlcNAc", "how_it_was_run": "as §1"}, "Neu5Ac(b2-6)GalNAc": {"target": "Neu5Ac(b2-6)GalNAc", "how_it_was_run": "as §1"}, "[34]": {"target": "Neu5Ac9Ac(a2-3)Gal(b1-3)GlcNAc", "how_it_was_run": "as §1"}, "[35]": {"target": "Neu5Gc(a2-8)Neu5Ac(a2-3)Gal(b1-4)GlcNAc", "how_it_was_run": "as §1"}, "[36]": {"target": "Xyl(b1-2)[Man(a1-3)][Man(a1-6)]Man(b1-4)GlcNAc(b1-4)[Fuc(a1-3)]GlcNAc", "how_it_was_run": "as §1"}}, "note": "About 410 targets per protein were measured; listed, in parts, are those with the strongest signals and a random draw of the rest.", "data": [{"binder": "B1", "values": [{"measurement": "glycan array binding signal (z-score)", "setting": "[1]", "value": -0.892}, {"measurement": "glycan array binding signal (z-score)", "setting": "GalNAc(b1-4)Gal(b1-4)Glc", "value": -0.144}, {"measurement": "glycan array binding signal (z-score)", "setting": "GalNAc(b1-4)GlcNAc", "value": -0.135}, {"measurement": "glycan array binding signal (z-score)", "setting": "[2]", "value": -0.136}, {"measurement": "glycan array binding signal (z-score)", "setting": "GalNAc3S(b1-4)GlcNAc", "value": -0.162}, {"measurement": "glycan array binding signal (z-score)", "setting": "[3]", "value": -0.32}, {"measurement": "glycan array binding signal (z-score)", "setting": "[4]", "value": 1.32}, {"measurement": "glycan array binding signal (z-score)", "setting": "Glc(a1-6)Glc", "value": 1.7}, {"measurement": "glycan array binding signal (z-score)", "setting": "[5]", "value": -0.32}, {"measurement": "glycan array binding signal (z-score)", "setting": "[6]", "value": 1.51}, {"measurement": "glycan array binding signal (z-score)", "setting": "[7]", "value": 2.19}, {"measurement": "glycan array binding signal (z-score)", "setting": "[8]", "value": 6.52}, {"measurement": "glycan array binding signal (z-score)", "setting": "[9]", "value": 1.8}, {"measurement": "glycan array binding signal (z-score)", "setting": "Glc(b1-4)Glc", "value": -0.371}, {"measurement": "glycan array binding signal (z-score)", "setting": "[10]", "value": 1.8}, {"measurement": "glycan array binding signal (z-score)", "setting": "GlcA(b1-3)Gal", "value": -0.34}, {"measurement": "glycan array binding signal (z-score)", "setting": "[11]", "value": -0.32}, {"measurement": "glycan array binding signal (z-score)", "setting": "[12]", "value": -0.32}, {"measurement": "glycan array binding signal (z-score)", "setting": "[13]", "value": -0.074}, {"measurement": "glycan array binding signal (z-score)", "setting": "[14]", "value": -0.32}, {"measurement": "glycan array binding signal (z-score)", "setting": "[15]", "value": -0.125}, {"measurement": "glycan array binding signal (z-score)", "setting": "[16]", "value": 1.74}, {"measurement": "glycan array binding signal (z-score)", "setting": "GlcNAc(b1-3)Gal(b1-4)Glc", "value": 6.6}, {"measurement": "glycan array binding signal (z-score)", "setting": "[17]", "value": -0.014}, {"measurement": "glycan array binding signal (z-score)", "setting": "[18]", "value": 1.7}, {"measurement": "glycan array binding signal (z-score)", "setting": "Kdn(a2-6)Gal", "value": -0.32}, {"measurement": "glycan array binding signal (z-score)", "setting": "Man(a1-2)Man", "value": 1.03}, {"measurement": "glycan array binding signal (z-score)", "setting": "[19]", "value": -0.249}, {"measurement": "glycan array binding signal (z-score)", "setting": "[20]", "value": 0.488}, {"measurement": "glycan array binding signal (z-score)", "setting": "[21]", "value": -0.012}, {"measurement": "glycan array binding signal (z-score)", "setting": "[22]", "value": 0.026}, {"measurement": "glycan array binding signal (z-score)", "setting": "[23]", "value": 1.67}, {"measurement": "glycan array binding signal (z-score)", "setting": "[24]", "value": -0.32}, {"measurement": "glycan array binding signal (z-score)", "setting": "[25]", "value": 0.548}, {"measurement": "glycan array binding signal (z-score)", "setting": "[26]", "value": 0.366}, {"measurement": "glycan array binding signal (z-score)", "setting": "[27]", "value": 0.258}, {"measurement": "glycan array binding signal (z-score)", "setting": "[28]", "value": -0.161}, {"measurement": "glycan array binding signal (z-score)", "setting": "[29]", "value": -0.189}, {"measurement": "glycan array binding signal (z-score)", "setting": "[30]", "value": -0.16}, {"measurement": "glycan array binding signal (z-score)", "setting": "[31]", "value": -0.133}, {"measurement": "glycan array binding signal (z-score)", "setting": "[32]", "value": -0.191}, {"measurement": "glycan array binding signal (z-score)", "setting": "[33]", "value": -0.302}, {"measurement": "glycan array binding signal (z-score)", "setting": "Neu5Ac(b2-6)GalNAc", "value": -0.184}, {"measurement": "glycan array binding signal (z-score)", "setting": "[34]", "value": -0.191}, {"measurement": "glycan array binding signal (z-score)", "setting": "[35]", "value": -0.121}, {"measurement": "glycan array binding signal (z-score)", "setting": "[36]", "value": -0.32}]}]}
